# Compound activity from PubChem BioAssay.
# Glyco luc inh = increase of ERlucT glycosylation luciferase signal, primary screen, N-linked glycosylation inhibitor project, D54 ERlucT cells, luminescence, set 2 | 360,000 compounds, 0.23% hits | D54 ERlucT glycosylation luciferase reporter, 24 h; percent of 100 nM tunicamycin response | AID 588692, 2011 | reporter increase, % at 12.5 µM;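 active means mean luciferase reporter signal, scaled so untreated is 0 and the glycosylation-blocking control 100, at or above a set limit in every replicate; inconclusive means mean reaches the limit but not every replicate does; inactive means mean below the limit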;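 further: luciferase carries N-glycosylation sites so blocking glycosylation raises the light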
# MITF TRPM1 HTS = activators of MITF-driven TRPM1 promoter reporter, primary screen, cell-based, SK-MEL-5, luciferase, single point. SK-MEL-5 TRPM1-promoter luciferase, 24 h; % of positive control, neutral wells = 0. activation, % at 12.5 µM. 300,000 compounds, 0.75% hits. AID 588334, 2011;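 active means mean activation of at least 80% with every replicate also reaching 80%; inconclusive means mean reaches 80% but some replicate falls short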
# esBAF inh = Bmi1 luciferase reporter increase in mESCs, primary screen, esBAF inhibitor project, mouse ES cells, Bmi1 luciferase knock-in, single point; 350,000 compounds, 2% hits; reporter increase, % at 12.5 µM; AID 602393, 2012; 24 h; 100% = twice the neutral-well signal; in the data active means activation above about 40%; inconclusive means no clear call, values can overlap the other calls;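 further: a rise in the Bmi1 reporter signal indicates esBAF inhibition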
# PfHsp90 yeast 2 = growth inhibition of PfHsp90-expressing yeast, primary screen, antimalarial PfHsp90 inhibitor project, S. cerevisiae, BacTiter-Glo luminescence, single point, set 2; inhibition, % at 9.4 µM; 310,000 compounds, 0.32% hits; BacTiter-Glo ATP, 48 h; yeast lacking PDR1 and PDR3 efflux regulators;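 active means every replicate shows inhibition above about 80%, whatever the replicate mean, limit read from the data; inconclusive means mean inhibition reaches the set limit but some replicate falls short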
# Wnt act = Wnt/beta-catenin pathway activators, primary screen, cell-based, plate reader, single point; Wnt/beta-catenin reporter cell assay, activator; activation, % at 9.35 µM; 300,000 compounds, 1.2% hits; AID 743398, 2014; in the data active means activation above about 30%, passing the limit was not always enough; inconclusive means no clear call, values can overlap the other calls
# Vif inh = HIV Vif self-association inhibitors, primary screen, imaging, HEK293T, single point; HEK293T cells, Vif self-association by quenched fluorescence, 24 h; inhibition, % at 7.49 µM; 340,000 compounds, 0.35% hits; in the data active means inhibition above about 50%, passing the limit was not always enough; inconclusive means no clear call, values can overlap the other calls; inactive means below about 31%
# A number is an active result; – = inactive; ? = inconclusive; · = no result shown. Rows were chosen to be rich in hits. Some 3% of all compounds tested hit in one or more screens of this group.
SMILES,Glyco luc inh,MITF TRPM1 HTS,esBAF inh,PfHsp90 yeast 2,Wnt act,Vif inh
O=C(COc1ccccc1)c1ccccc1,–,–,46,–,–,–
Cc1nn(-c2ccccc2Cl)c(Cl)c1/C=C(\C#N)C(N)=O,–,–,·,–,–,–
CCOC(=O)N1CCN(C(=O)c2cc(COc3c(F)cccc3F)on2)CC1,–,–,58,–,45,–
CC1CCC(NC(=O)c2ccc(NS(=O)(=O)c3ccc4[nH]c(=O)[nH]c4c3)cc2)CC1 (stereo not drawn),–,98,·,·,–,–
COCCN1CCc2[nH]c(=S)[nH]c(=O)c2C1,–,–,·,–,·,–
COc1ccc(N2CCN(CCCNC(=O)C(=O)c3c(C)n(C)c4ccccc34)CC2)cc1,–,–,–,–,–,53.5
Cn1c(=O)[nH]c(=O)c2c1nc(N(CCO)Cc1ccccc1)n2CCCc1ccccc1,41,–,–,–,–,–
COC(=O)c1c(-c2ccccc2)csc1NC(=O)c1ccco1,–,105,98,–,·,–
O=C(CNc1ccccc1)Nc1ccc(F)cc1,–,–,52,–,·,–
COc1cc(/C=C/c2onc(C)c2[N+](=O)[O-])cc(OC)c1OC,36.7,–,·,–,–,–
O=C(Nc1ccc(F)c(Cl)c1)c1nsc(Cl)c1Cl,–,–,59.7,–,–,–
CCC(=O)N(C)C[C@@H]1Oc2ncc(C#CC(C)C)cc2C(=O)N([C@@H](C)CO)C[C@H]1C,·,·,–,·,·,·
CNC(=O)/C(C#N)=C/c1ccc(-c2ccc(Cl)cc2)o1,–,–,79.8,–,–,–
COc1ccc(C(=S)N2CCCC2)cc1Br,–,·,–,–,–,–
CC(=O)Nc1ccc(C(=O)COC(=O)c2ccco2)c(F)c1,–,–,44,–,–,–
CCN(Cc1cnn(C)c1)C(=O)c1cc(COc2cc(C)c(Cl)c(C)c2)on1,–,–,–,–,–,–
C[C@@H]1CN([C@H](C)CO)C(=O)Cc2cc(NC(=O)CCN3CCOCC3)ccc2O[C@@H]1CN(C)S(=O)(=O)c1cn(C)cn1,·,·,–,·,·,·
O=C(Nc1ccc(O)c2c(=O)cc(-c3ccccc3Cl)oc12)c1ccc(Cl)c(Cl)c1,–,–,50.8,–,–,–
COc1ccc(NC(=O)C2Cc3ccccc3O/C2=N\O)cc1 (stereo not drawn),–,86.1,–,–,–,·
Cc1onc(-c2c(Cl)cccc2Cl)c1NC(=O)N(C)N,–,–,–,–,–,–
O=C(/C=C/c1ccccn1)c1cc(Br)ccc1O,–,–,–,104.2,–,–
C[C@@]12C(=O)N(CCO)CC(=O)N1[C@H](/C=C/c1ccccc1)[C@@H]1C(=O)N(c3ccccc3)C(=O)[C@@H]12,–,–,–,–,–,–
CCOC(=O)C1CCCN(C2=NC(=O)/C(=C/c3ccc(OC)cc3OC)S2)C1 (stereo not drawn),–,–,–,–,–,–
Cc1nnc(SCC(=O)c2cc(C)n(-c3ccc4c(c3)OCO4)c2C)s1,–,–,70,–,–,–
Clc1ccc(OCc2cc(-c3ccccc3)no2)cc1Cl,–,–,·,–,–,–
SMILES,Glyco luc inh,MITF TRPM1 HTS,esBAF inh,PfHsp90 yeast 2,Wnt act,Vif inh
CCn1c(SCC(=O)Nc2cccc(NC(C)=O)c2)nc2c([nH]c3ccccc32)c1=O,–,–,–,–,–,–
Cn1ncc2c(Nc3ccc(Cl)c(Cl)c3)ncnc21,–,–,–,–,–,–
CC1CC(C)CN(C(=O)CN2C(=O)NC(c3ccccc3)(c3ccccc3)C2=O)C1 (stereo not drawn),–,–,–,·,–,–
CC(C)(C=O)C1=CC(=O)c2ccccc2C1=O,–,–,·,105.7,·,–
CC(C)C(=O)NCCc1c[nH]c2ccccc12,–,–,–,–,–,–
COc1ccc([N+](=O)[O-])cc1NC(=O)CSCc1cc(C)cc(C)c1,–,–,·,–,–,–
CCOC(=O)c1c(C)[nH]c(C(=O)COC(=O)/C=C/c2ccc3c(c2)OCO3)c1C,–,–,·,–,–,–
N#C/C(C(=O)NCc1ccco1)=C1/SC(Cc2ccc(Cl)cc2)C(=O)N1c1ccccc1 (stereo not drawn),–,·,–,–,–,–
CC(C)CC(=O)N/C(N)=N/c1nc2ccccc2o1,–,85.5,74.9,–,53.2,–
COc1ccccc1-c1cccc([C@@H]2C[C@H]3[C@H](CON3C)CN2C)c1,–,–,–,–,–,·
CC(=O)Nc1ccc(NC(=O)C(C)OC(=O)/C(C#N)=C/c2ccc(N(C)C)cc2)cc1 (stereo not drawn),–,81,66,–,–,124
Cc1ccc(C(=O)NC2CCC(C)CC2)o1 (stereo not drawn),–,–,54.6,·,–,–
CCCOc1cccc(-c2cc(C(=O)N/N=C/c3ccccn3)c3ccccc3n2)c1,–,–,–,–,–,–
O=C(COC(=O)c1ccccc1O)NCCC1=CCCCC1,–,–,·,–,–,–
COc1ccncc1-c1ccc(C2=CC(=O)CC(C)(C)C2=O)cc1,–,·,65,·,–,·
Cn1nc(C(C)(C)C)cc1N1C(=O)CCC1(C)C(=O)NCc1ccccc1 (stereo not drawn),–,·,–,·,–,·
CC(=O)NC(CC(=O)NNC(=O)COc1c(C)cccc1C)c1ccccc1 (stereo not drawn),–,–,·,–,61.6,–
CCOC(=O)N1CCN(CC(=O)Nc2ccc([N+](=O)[O-])cc2C(=O)Nc2ccccc2F)CC1,–,–,·,–,–,–
CCCNC(=O)N(C)C[C@@H]1Oc2cc(Br)ccc2S(=O)(=O)N([C@@H](C)CO)C[C@@H]1C,·,·,–,·,·,·
O=C(CN1C(=O)CCSc2ccccc21)Nc1ccccc1,–,–,–,–,·,–
Cc1ccc(C)c(NC(=O)CN(C)C(=O)c2cccc(S(=O)(=O)N3CCCC3)c2)c1,–,–,–,·,–,53
CN(CC(=O)Nc1ccccc1Br)C(=O)COc1ccc2ccccc2c1,–,–,41.1,–,–,–
CC1CC(C)CN(C(=O)COC(=O)c2ccc3c(c2)OCO3)C1 (stereo not drawn),–,–,–,–,–,–
COc1ccccc1CNC(=O)C[C@H]1C=C[C@@H](NC(=O)CC2CC2)[C@@H](CO)O1,·,·,–,·,·,·
COc1ccc(C(=O)OCC(=O)c2c[nH]c3ccccc23)cc1OC,–,–,52,–,–,–
SMILES,Glyco luc inh,MITF TRPM1 HTS,esBAF inh,PfHsp90 yeast 2,Wnt act,Vif inh
CN1CCN(C(c2ccccn2)c2cc(Cl)c3cccnc3c2O)CC1 (stereo not drawn),–,–,–,103.2,57.7,–
COCCCNC(=S)NNC(=S)Nc1ccccc1,–,·,·,–,42.5,–
CC1CCC(NC(=O)c2cc3c(s2)CCCC3)CC1 (stereo not drawn),–,100.3,?,·,?,–
CC=Cc1ccc2n(c1=O)C[C@@H]1[C@@H](CO)[C@H](C(=O)N3CCCCC3)[C@H]2N1CC1CCCC1 (mixture of isomers),·,·,–,·,·,·
COc1cccc(Nc2nc(CN3CCOCC3)nc3sc4c(c23)CCCC4)c1,–,–,–,–,–,95.7
COc1ccc(N2CCN(C(=O)/C=C/c3ccco3)CC2)cc1,–,–,–,–,–,–
N#C/C(=N\Nc1ccc([N+](=O)[O-])cc1)C(=N)N1CCOCC1,–,–,·,–,–,–
Cn1cccc1C(=O)OCC(=O)c1cc2ccccc2o1,–,–,–,·,34,–
COc1ccc(NC(=O)C2CCCN2C(=O)NC2CCCCC2)cc1OC (stereo not drawn),–,–,–,–,–,–
